The values that follow come from PubChem BioAssay AID602429 (Sanford-Burnham Center for Chemical Genomics, 2012).

About 1,200 (0.33%) of roughly 360,000 compounds were called active. The full list was thinned out, with actives kept by preference. A number with no mark means an inactive call. Rule as the data show it: active = inhibition above about 37%; inactive = the rest.

For this assay, the target named is Small ubiquitin-related modifier 1 (Homo sapiens) (UniProt P63165). Description: modulators of SUMO1 protein-protein interactions, primary screen, biochemical, uHTS (AID 602429). To be noted: SUMO1 binding to a labelled peptide, TR-FRET, 1 h; at 20 µM; hits give high values.
Sequence of Small ubiquitin-related modifier 1 (Homo sapiens) (P63165 whole entry, looked up): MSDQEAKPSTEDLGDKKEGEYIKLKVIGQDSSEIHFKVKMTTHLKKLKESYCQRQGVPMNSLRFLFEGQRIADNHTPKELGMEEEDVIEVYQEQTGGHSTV
In the case of `O=C(Nc1cc2c3c(c1)C1CCCC1CN3CC1CCCC21)c1ccc([N+](=O)[O-])cc1` (configuration not stated), the inhibition is -12.8%.

Turning to `CCN(CC)CCCNC(=O)c1cn(C)c2ccc(S(=O)(=O)N(C)C3CCCCC3)cc2c1=O`, the inhibition is 5.63%.

Take `O=C(c1ccc2c(c1)OCCO2)C1CCN(S(=O)(=O)c2cccc(F)c2)CC1`: the inhibition was -0.625%.

`CCCNC(=O)C1(C)CCN(C(=O)c2cc(F)ccc2C)C1` (configuration not stated): the inhibition is -2.78%.

Consider `Cc1ccccc1S(=O)(=O)Cc1ccc(C(=O)NCCN2CCCCC2C)o1` (configuration not stated), for which the inhibition is -2.78%.

Take `Fc1cc(Br)ccc1NC(=S)Nc1cccnc1`: the inhibition is -2.62%.

For the compound `CCC(C)CCN1CCN=C1N(C)C` (configuration not stated), the inhibition was 1.08%.

Regarding `COc1ccc(-c2nnc(SC(=O)N3c4ccccc4Sc4ccccc43)o2)cc1`, the inhibition is -3.37%.

As to `CC(=O)c1c(C)[nH]c(C(=O)CN2C(=O)NC(C)(C)C2=O)c1C`, the inhibition was -2.31%.

Regarding `COCCNC(=O)c1ccc2nc(Cc3ccc(OC)c(OC)c3)oc2c1`, the inhibition was 0.593%.

For the compound `CCOc1ccc2[nH]c(=S)sc2c1`, the inhibition is 6.23%.

As for `O=S(=O)(c1ccccc1)N1CN(Cc2ccc(F)cc2)c2nc3ccccc3nc21`, the inhibition is -3.38%.

In the case of `COc1c(F)c(F)c(-c2csc(N)n2)c(F)c1F`, the inhibition is -2.44%.

In the case of `CCC(C)N1C(=O)S/C(=C/c2ccc(Sc3nc4ccccc4[nH]3)o2)C1=O` (configuration not stated), the inhibition was -5.85%.

For the compound `C=CCNC(=S)NNc1ncnc2sc3c(c12)CC(C)(C)OC3`, the inhibition was -4.03%.

As to `C[C@H]([C@@H](O)[C@@H](O)[C@@H](C)C(C)(C)C)[C@H]1CC[C@H]2C3CC[C@H]4C[C@H](OS(=O)(=O)O)[C@@H](OS(=O)(=O)O)C[C@]4(C)[C@H]3CC[C@]12C` (some centres not stated), the inhibition is 57.1% (active).

For `O=C(CSc1cccc[n+]1[O-])NCCCc1ccccc1`, the inhibition was -1.78%.

Turning to `C=Cc1ccc(C(=O)N2CCCC(CCC(=O)N3CCN(c4ccccn4)CC3)C2)cc1` (configuration not stated), the inhibition is 58.2% (active).

Turning to `O=C(CCNC(=O)c1ccc(Br)cc1)Nc1cccc(S(=O)(=O)N2CCCCC2)c1`, the inhibition is 0.625%.

Turning to `O=C(Nc1ccc(C2CC2(Cl)Cl)cc1)c1cccc([N+](=O)[O-])c1` (configuration not stated), the inhibition was -19.7%.

With `Cc1ccc(CCN2CC(C(=O)O)CC2=O)cc1` (configuration not stated), the inhibition was 0.0169%.

`O=C(Nc1ccccc1Cc1ccccc1)c1ccc2c(c1)SC1=NS(=O)(=O)CCN12`: the inhibition was 28.2%.

With `COc1ccc2[nH]c3c(C)c4cc[n+](C)cc4c(C)c3c2c1`, the inhibition is 61.3% (active).

`O=S1(=O)CCO[C@H]2Cc3ccccc3[C@H]2N1Cc1ccccc1`: the inhibition was -0.696%.

With `O=C(Cn1cc2c(n1)CCCCC2)NCCN1CCOCC1`, the inhibition is -0.24%.

Regarding `COc1ccc(Cc2cc(-c3ccc(F)cc3)n[nH]c2=O)cc1`, the inhibition is -0.22%.

On to `Cc1cc(S(=O)(=O)c2cc3ccc(O)c(C)c3oc2=O)ccc1F`, for which the inhibition is -12.4%.

Turning to `Cn1c2ccccc2c(=O)c2c(=O)n(Cc3ccco3)c(COc3ccccc3)nc21`, the inhibition was 42.3% (active).

Turning to `COc1ccc(CCNC(=O)C(=O)Nc2ccc3nc4n(c(=O)c3c2)CCCCC4)cc1OC`, the inhibition was -4.72%.

Turning to `CSCC[C@H](NC(=O)NC1CCCC1)C(=O)O`, the inhibition is 2.79%.

Take `C=CC(=O)Nc1ccc(Nc2ccnc(Nc3ccc(N4CCN(C)CC4)cc3)n2)cc1`: the inhibition is 88.3% (active).

As to `C=CCCC(=O)Nc1nc(C)c(-c2csc(Nc3ccc(Cl)cc3)n2)s1`, the inhibition is 1.48%.

Consider `CCn1c(O)c2ccc(C(=O)N=NC(=O)c3cccnc3)cc2c1O`, for which the inhibition is -19.8%.

Take `COc1cc(C2C(C(=O)Nc3ccccc3OC)=C(C)Nc3ncnn32)ccc1O` (configuration not stated): the inhibition was -0.861%.

As to `CCn1ncc(Br)c1C(=O)Nc1cc(C)ccc1F`, the inhibition is 1.78%.

For `COc1ccc(-c2c(-c3ccc(OC)cc3O)nc(C)nc2C(F)(F)F)cc1`, the inhibition was 3.81%.

As for `Cc1nnc(NC(=O)CSc2nc(C3CCCCC3)nc3ccccc23)s1`, the inhibition is -2.49%.

As to `Cn1c(SCC(=O)Nc2ccc(N3CCOCC3)cc2)nnc1C(F)(F)F`, the inhibition was 3.07%.

For the compound `N#CC1(NC(=O)COC(=O)CSc2ccc(F)cc2)CCCCC1`, the inhibition was 1.24%.

As to `Cn1ccc(=Nc2ccc(NC(=O)c3ccc(N=c4ccn(C)c5ccc([N+](=O)[O-])cc45)cc3)cc2)cc1`, the inhibition was 78.6% (active).

As to `O=[N+]([O-])c1c(NCCO)cc(Sc2nc3ccccc3s2)c2nonc12`, the inhibition was 48.4% (active).

For the compound `COc1ccc(C(=O)Nc2cc(C)c(NC(=O)c3ccccc3OC)cn2)cc1`, the inhibition was 40% (active).

In the case of `Cc1ccc(NC(=S)NC(NC(=O)Cc2cccc3ccccc23)C(Cl)(Cl)Cl)cc1` (configuration not stated), the inhibition was 0.772%.

For `O=S(=O)(NCCSc1ccccn1)c1ccc(Cl)cc1`, the inhibition was -0.907%.

Regarding `COc1ccc(-c2nnc(-c3ccc4ccccc4c3)o2)cc1`, the inhibition is 51.9% (active).

In the case of `Cc1ccc(NC(=O)c2oc(=O)c3ccccc3c2-c2ccccc2)c(C)c1`, the inhibition was 3.85%.

In the case of `Cc1ccsc1/C=N/n1c(=S)[nH]nc(C)c1=O`, the inhibition is -0.0625%.

Take `O=C(Cn1cnc2c(nnn2Cc2ccc(F)cc2)c1=O)NCc1ccc2c(c1)OCO2`: the inhibition is 1.22%.

On to `COc1ccc(CCNc2nc3ccc(C)cc3n3cnnc23)cc1OC`, for which the inhibition is 2.61%.

As for `O=C(O)CC(CC(=O)N1CCOCC1)c1ccccc1` (configuration not stated), the inhibition was 4.09%.

Turning to `O=C(Nc1ccccc1C(=O)NCCCn1ccnc1)c1ccc(Cl)cc1Cl`, the inhibition is -2.3%.

For the compound `COc1cccc(CC(=O)N2CCCC(CCC(=O)N3CCN(c4ccccn4)CC3)C2)c1` (configuration not stated), the inhibition was -2.38%.

As to `O=C(NCC1CCCO1)C1CCN(C2CCN(C(=O)C3CCCCC3)CC2)CC1` (configuration not stated), the inhibition is 2.09%.

Take `CCCc1nc(-c2cc3cc(C)ccc3[nH]c2=O)no1`: the inhibition is -3.17%.

`O=C(NCc1ccco1)C(=O)c1cn(CC(=O)N2CCCCCC2)c2ccccc12`: the inhibition was -6.74%.

Regarding `COCOCCn1cc(CN2CCS(=O)(=O)N(Cc3ccc(-c4ccccc4)cc3)C(CC(C)C)C2=O)nn1` (configuration not stated), the inhibition was 3.98%.

Take `COCCNC(=O)Cn1cc2c(n1)CCCCC2`: the inhibition was 42.7% (active).

On to `COCCNC(=S)Nc1cc(S(=O)(=O)N2CCOCC2)ccc1N1CCCCC1`, for which the inhibition was 1.91%.

As for `COc1cc(OC)c(OC)cc1/C=N/Nc1ncnc2c1[nH]c1ccc(C)cc12`, the inhibition is 60.7% (active).

Take `COc1ccc(CC(=O)Nc2ccc(-c3nnc(-c4ccc(C)cc4)o3)cc2)cc1`: the inhibition was 52% (active).

Regarding `O=C(O)C(c1ccccc1)N1C(=O)/C(=C\c2ccc(-c3cccc(Cl)c3)o2)SC1=S` (configuration not stated), the inhibition was 75.9% (active).

In the case of `O=C(c1cc(-c2ccco2)nc2ccccc12)N(Cc1nnc(-c2ccc(Cl)cc2)o1)C1CC1`, the inhibition is 5.63%.

`CSc1cc(C)n(-c2ccccc2C)c(=S)c1C(C)=O`: the inhibition was -3.72%.

Consider `O=C(O)c1ccccc1-c1ccccc1C(=O)Nc1ccccc1Br`, for which the inhibition was -0.773%.

For the compound `Cc1cc(C)n2nc(C(=O)OC(C)C(=O)c3cc(C)c(C)cc3C)nc2n1` (configuration not stated), the inhibition was 1.78%.

With `O=C(CSc1nc(C2CC2)nc2ccccc12)Nc1ccc2c(c1)OCCO2`, the inhibition was -1.95%.

With `O=C(Nc1ccccc1C(=O)N1CCCCC1)c1ccco1`, the inhibition was -3.94%.

As to `Cc1nc2ccccc2c(C)c1C(=O)c1ccc(F)cc1`, the inhibition was -0.636%.

With `CCC1(C)COC(c2ccc(OC)c(OC)c2)OC1` (configuration not stated), the inhibition was 0.985%.

Turning to `O=C(CNC(=O)[C@@H]1Cc2ccccc2CN1)NC1CCCCC1`, the inhibition is 3.02%.

Turning to `COc1ccc(-n2nnnc2SCC(=O)NCc2cccs2)cc1`, the inhibition was 43.1% (active).

Turning to `COCCNC(=O)Nc1ccc2nc(-c3ccco3)c(-c3ccco3)nc2c1`, the inhibition is 64.2% (active).

In the case of `COC(=O)c1cc2occc2n1Cc1nc(-c2ccccc2C)oc1C`, the inhibition is 0.0493%.

As to `OC(COc1ccccc1)CN1CCN(c2cccc(Cl)c2)CC1` (configuration not stated), the inhibition is 49.6% (active).

Regarding `CC1(C)OC(=O)N2CCc3ccccc3C21C` (configuration not stated), the inhibition was 3.74%.

On to `O=C(Cc1ccsc1)N1CCN(S(=O)(=O)c2cc(C(F)(F)F)cc(C(F)(F)F)c2)CC1`, for which the inhibition was 32.3%.

Regarding `COc1ccc(OCCCC(=O)Nc2nnc(C3CCCO3)s2)cc1` (configuration not stated), the inhibition is 0.167%.

As to `CCCCn1c(SCc2ncc(-c3ccccc3)o2)nc2cc(S(N)(=O)=O)ccc21`, the inhibition is 0.0839%.

Regarding `CCCc1noc2c1/C(=N\O)CCC2`, the inhibition was 1.7%.

Consider `CC(=O)NN=C(C)c1ccc(NC(=O)C2CC2)cc1`, for which the inhibition was -0.643%.

Take `O=C(CCS(=O)(=O)c1ccc(Br)cc1)NCCc1ccc(Cl)cc1`: the inhibition is 15.1%.

Turning to `O=C(Nc1ccccc1)c1ccccc1Br`, the inhibition is 41.9% (active).

Take `COc1cccc(NC(=O)COc2cccnc2[N+](=O)[O-])c1`: the inhibition is -32.4%.

As to `CCCC(C(=O)n1nc(C)cc1C)C(NS(=O)(=O)c1ccc(C)cc1)c1ccccc1` (configuration not stated), the inhibition was -1.84%.

`CC(=O)O[C@H]1CC[C@@]2(C)[C@@H](CC[C@@H]3[C@@H]2CC[C@]2(C)[C@@H](C(C)(C)O)C[C@@H]32)C1`: the inhibition was 1.55%.

Consider `O=C(COc1coc(CN2CCN(c3ccccc3F)CC2)cc1=O)N1CCc2ccccc21`, for which the inhibition was 47.1% (active).

`Cc1cc2cc3n(c2nn1)N=C(Cl)CC3`: the inhibition was -9.97%.
